The panel holds about 79,000 compounds, 15% with a hit somewhere; the sample as a whole holds those more often. A number with no mark means an inactive call. The source made the active and inactive calls. No stated cut-off is given here; in the data, active means growth inhibition above about 70%; inactive means the rest.
Experiment: NCI Yeast Anticancer Drug Screen. Data for the cln2 rad14 strain (AID 165);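 further: 0% = growth equal to vehicle treated cultures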
Conditions: S. cerevisiae cln2 rad14 strain, at 50.0 µM, stronger effect = higher value
Procedure, shortened: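 Readout is yeast growth inhibition versus vehicle-treated controls, using a strain with cln2 and rad14 alterations exposed to compound.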
In the case of `Clc1ccc(-c2nc3ccc(Cl)cc3[nH]2)cc1`, the growth inhibition is reported as 84.3% (active).
With `O=C1c2ccccc2NC(=O)C2C1C(c1ccccc1)CC2(O)c1ccccc1` (stereo not given) the growth inhibition was 68%.
With `COc1ccc(CC2C(=O)NC(C)C(=O)N(C)C3Cc4ccc(cc4)Oc4cc(ccc4O)CC(C(=O)NC(C)C(=O)NC(C)C(=O)N2C)N(C)C3=O)cc1` (stereo not given) the growth inhibition was 70.5% (active).
For `O=C1c2cccnc2-c2nccc3c2c1nc1cc(Br)ccc13`, the growth inhibition was 88.2% (active).
With `CCN(C(=O)O)c1ccc(/C=C/c2ccnc3ccccc23)cc1` the growth inhibition was -0.1%.
`O=C(/C=C/c1cccc(Cl)c1)c1ccccc1` gave a growth inhibition of 12.9%.
In the case of `O.O.O=C(O)C(O)C(O)C(OC1OC(CO)C(O)C(O)C1O)C(O)CO.O=C(O)C(O)C(O)C(OC1OC(CO)C(O)C(O)C1O)C(O)CO.[NH-]C1CCCCC1[NH-].[Pt+2]` (stereo not given), the growth inhibition is reported as 73.2% (active).
With `O=C(N=c1sc2ccccc2s1)N=c1sc2ccccc2s1` the growth inhibition was 84% (active).
For `Cc1ccsc1/C=N/Nc1ccc2ccccc2n1`, the growth inhibition was 50.6%.
`CC(C)(C)C1=NC(=S)SC2=NC(=O)C3(NN21)c1ccccc1-c1ccccc13` showed a growth inhibition of 63%.
For `COC(=O)c1ccc(OC)cc1`, the growth inhibition was 20.7%.
With `Cc1ccc(/C=C2\CN(C)CC3=C2NC(=S)NC3c2ccc(C)cc2)cc1` (stereo not given) the growth inhibition was 16.7%.
With `O=C1NC(=O)/C(=C/C=C/c2ccccc2)S1` the growth inhibition was 77.4% (active).
In the case of `Nc1ccc(Cc2ccc(N)cc2[N+](=O)[O-])c([N+](=O)[O-])c1`, the growth inhibition is reported as 39%.
For `COc1ccccc1/C=C\C(=O)c1ccccc1`, the growth inhibition was 89.8% (active).
Molecule `NNC(=S)NN/C=C(\C=Nc1ccccc1)[N+](=O)[O-]` has a growth inhibition of 57.5%.
For `CCCCCCCCCCCCCCCCCO`, the growth inhibition was -15.6%.
With `COc1cc(C(c2cc3c(cc2O)OCO3)N2CCOCC2)cc(OC)c1OC` (stereo not given) the growth inhibition was 20.6%.
With `O=C1OCc2cccc3cccc1c23` the growth inhibition was 36.5%.
In the case of `CSC(=S)NNC(C)c1nccc2ccccc12` (stereo not given), the growth inhibition is reported as 97.8% (active).
Molecule `N#Cc1c(Cl)nc2ccccc2c1N=[N+]=[N-]` has a growth inhibition of 50.5%.
For `CC(C)(C)CC(C)(C)c1ccc(OCCSC(=N)N)cc1`, the growth inhibition was 98.6% (active).
With `COC1CCC(O)C(CO)O1` (stereo not given) the growth inhibition was 99.6% (active).
In the case of `CC(=O)N(C1=C(Cl)C(=O)c2ccccc2C1=O)c1ccc(Cl)cc1`, the growth inhibition is reported as 78% (active).
For `Cc1nc(N2N=C(c3ccc(Cl)cc3)CCC2=O)sc1[N+](=O)[O-]`, the growth inhibition was 82% (active).
Work on `Cn1c2c(c3ccccc31)CCN1C[C@@H]3CCCC[C@H]3C[C@@H]21` yielded a growth inhibition of -58.1%.
For `Cn1cc(NC(=O)Nc2cc(C(=O)Nc3cc(C(=O)Nc4ccc5cc(S(=O)(=O)O)cc(S(=O)(=O)O)c5c4)n(C)c3)n(C)c2)cc1C(=O)Nc1cc(C(=O)Nc2ccc3cc(S(=O)(=O)O)cc(S(=O)(=O)O)c3c2)n(C)c1`, the growth inhibition was 92.7% (active).
In the case of `CC(=O)Oc1c(Cl)cc(Cl)cc1C(c1cc(Cl)cc(Cl)c1OC(C)=O)C(Cl)(Cl)Cl`, the growth inhibition is reported as 82.8% (active).
With `CCCCCc1ccc2cc(C(=O)O)[nH]c2c1` the growth inhibition was 97.8% (active).
Work on `C/C(=N/O)c1cc([N+](=O)[O-])c(O)cc1O` yielded a growth inhibition of 61.1%.
In the case of `CCOC(=O)CNC(=O)Sc1ccc(C(C)(C)C)cc1C`, the growth inhibition is reported as 75.7% (active).
In the case of `S=C(N/N=C1\C=Cc2ccccc2C1)N/N=C1\C=Cc2ccccc2C1`, the growth inhibition is reported as 36.1%.
With `Cc1cccc(Nc2c3c(nc4ccccc24)CCCCC3)c1` the growth inhibition was 66.9%.
With `Cc1ccc(NS(=O)(=O)c2ccc(C)cc2)cc1` the growth inhibition was 22.4%.
In the case of `CCOC(=O)C(=CNC(=S)Nc1c(CC)cccc1C(C)(C)C)C(=O)OCC`, the growth inhibition is reported as 76.3% (active).
`COC1/C=C/OC2(C)Oc3c(C)c(OC(C)=O)c4c(c3C2=O)C(=O)C=C(NC(=O)/C(C)=C\C=C\C(C)C(O)C(C)C(O)C(C)C(OC(C)=O)C1C)C4=O` (stereo not given) gave a growth inhibition of 69.8%.
In the case of `O=C(O)c1ccc(/C=C2\COc3ccccc3C2=O)cc1`, the growth inhibition is reported as 52.8%.
`Cc1c2c(c(C)c3ccncc13)S(=O)(=O)c1ccccc1-2` showed a growth inhibition of 28.9%.
For `Oc1c(Cl)cc(Cl)c2cccnc12`, the growth inhibition was 98.2% (active).
Work on `Cc1ccc(S(=O)(=O)Nc2ccc3c(c2)C(=O)c2ccccc2-3)cc1` yielded a growth inhibition of 58.5%.

Source: PubChem BioAssay (NCI)
